Compounds with a hit are over-represented: about 19% of the library has one in this group of screens.
TDP1 cell noCPT: qHTS for Inhibitors of human tyrosyl-DNA phosphodiesterase 1 (TDP1): qHTS in cells in absence of CPT; DT40 Tdp1-/- hTDP1 cells, no CPT, ATP luminescence, 48 h; Potency, µM (top dose mostly 46.2 µM), for inactives: at the top dose activity change, negative = growth inhibition, usual class: inhibitors; actives 15% (n = 420,000); AID 686978, 2013; also: nearly all actives have a fitted effect of over 55% in size
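Stably hTDP1-transfected Tdp1-null chicken DT40 cells were treated with library compounds minus camptothecin and grown for at least 48 hr at 37 °C, after which cellular ATP was quantified by luminescence.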
HT1080-NT tox: kills 2HG-producing HT-1080-NT fibrosarcoma cells | HT-1080-NT fibrosarcoma viability, CellTiter-Glo ATP luminescence, 48 h | Potency, µM (series often up to 46.1 µM), inactives show at the highest dose activity, negative = less viability, actives largely listed as cytotoxic | actives 1.6% (n = 360,000) | AID 686970;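 also: NT is the 2HG producing partner of a matched IDH1 knockdown line; 0% = DMSO-treated cells and -100% = media-only wells without cells; nearly all actives have a fitted effect of over 55% in size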
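Luminescent CellTiter-Glo readout after 48 hours of compound exposure at 37 degrees C defined viability of HT-1080-NT cells. Activity was normalized to DMSO wells and cell-free media wells; concentration-response curves were fitted and assigned curve classes.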
TDP1 cell CPT: DT40-hTDP1 cell growth loss with CPT | chicken DT40 Tdp1-/-;hTDP1 cells + 20 nM CPT, ATP luminescence, 48 h | Potency, µM (highest dose often 46.2 µM), inactives show at the highest dose activity change, negative = growth inhibition, actives largely listed as inhibitors | actives 12% (n = 420,000) | AID 686979; also: nearly all actives have a fitted effect of over 55% in size
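Cell growth measured by CellTiter-Glo luminescence after a minimum 48 h, 37 C compound exposure with 20 nM CPT in Tdp1-knockout DT40 cells stably expressing hTDP1, seeded 400/well; qHTS titration format.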
KB-3-1 cytotox: kills parental KB-3-1 adenocarcinoma cells. KB-3-1 viability, CellTiter-Glo ATP luminescence, 72 h. Potency, µM (top dose mostly 46.1 µM), usual class: cytotoxic. actives 1.4% (n = 400,000). AID 1347075; also: nearly all actives have a fitted effect of over 60% in size
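Multi-concentration cytotoxicity screen in KB-3-1 cells grown in DMEM lacking phenol red with 10% FBS. After 72 h at 37 °C with compound, ATP-dependent luminescence was recorded.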
KB-V1 cytotox: KB-V1 MDR subline cytotoxicity. Potency, µM (highest dose often 46.1 µM), most hits filed as cytotoxic. actives 3.4% (n = 400,000). KB-V1 MDR cells viability, CellTiter-Glo, 72 h; also: nearly all actives have a fitted effect of over 60% in size
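Following 72 h at 37 degrees C with compound, KB-V1 cell viability was read by CellTiter-Glo luminescence, medium being phenol-red-free DMEM plus 10% FBS; concentration-response parameters came from normalized, curve-fitted qHTS data.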
HT1080 IDH1KD tx: toxicity to HT-1080 IDH1 knockdown cells (counter line) | Potency, µM (titrated, usually from 46.1 µM), without a hit: top-dose activity, negative = toxicity, most hits filed as cytotoxic | actives 2% (n = 360,000) | HT-1080 IDH1 knockdown viability, ATP luminescence, 48 h;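 also: 0% = DMSO wells and -100% = cell-free medium wells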
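IDH1KD HT-1080 cells, 750/well, RPMI + 5% FBS; compound pinned after 2 h settling; 48 h, 37 °C; CellTiter-Glo luminescence; % activity normalised to DMSO and no-cell wells; curves fitted, classed by r2 and efficacy.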
An asterisk follows results filed as active; [ ] = remark or other dose. Calls follow the shape of the dose curve; as a rule, active = well fitted curve in the direction sought with a large enough effect; inconclusive = small, poorly fitted or top-dose-only effect, or another doubt; inactive = no such curve, though single readings can be large; an effect the other way counts as inactive or inconclusive. Unless noted, % is scaled to controls: 0 for no effect and ±100 for the full control effect; potency is read from the fitted curve at half-maximal effect.

How did CC(C)(C)NCC(=Cc1ccccc1)C(=O)c1ccccc1 do in these assays?
TDP1 cell noCPT: 2.1µM*; HT1080-NT tox: 6.5µM*; TDP1 cell CPT: 2.1µM*; KB-3-1 cytotox: 5.2µM*; KB-V1 cytotox: inconclusive; HT1080 IDH1KD tx: 5.8µM*

Results for COc1cccc(CNc2nc(-c3cccnc3)nc3ccccc23)c1 ?
TDP1 cell noCPT: inconclusive; HT1080-NT tox: inconclusive; TDP1 cell CPT: inconclusive; KB-3-1 cytotox: inactive; KB-V1 cytotox: inactive; HT1080 IDH1KD tx: inconclusive

What do the screens show for `CC(C)(C)OC(=O)N[C@H](C(=O)OC(C)(C)C)c1ccc2c(c1)OCO2`?
TDP1 cell noCPT: inconclusive; HT1080-NT tox: 7%; TDP1 cell CPT: inconclusive; KB-3-1 cytotox: inactive; KB-V1 cytotox: inactive; HT1080 IDH1KD tx: 11%

What do the screens show for `Cn1c(NC(=O)c2cccnc2)nc2ccccc21`?
TDP1 cell noCPT: inconclusive; HT1080-NT tox: -3%; TDP1 cell CPT: inconclusive; KB-3-1 cytotox: inactive; KB-V1 cytotox: 16µM*; HT1080 IDH1KD tx: -5%

Results for Cc1cc(Br)cn2c(Cc3cccc(F)c3)c(-c3ccccc3)nc12 ?
TDP1 cell noCPT: 18µM*; HT1080-NT tox: inconclusive; TDP1 cell CPT: 29µM*; KB-3-1 cytotox: inactive; KB-V1 cytotox: inactive; HT1080 IDH1KD tx: -29%

How did O=C(NC(=S)Nc1ccc(N2CCCCC2)c(Cl)c1)c1ccc2c(c1)OCCO2 do in these assays?
TDP1 cell noCPT: 21µM*; HT1080-NT tox: 12µM*; TDP1 cell CPT: 16µM*; KB-3-1 cytotox: 1.2µM*; KB-V1 cytotox: inconclusive; HT1080 IDH1KD tx: 18µM*

How did O[C@@H]1C[C@H](c2ccccc2)N(CC2CCCCC2)C[C@H]1n1cc(C2CC2)nn1 do in these assays?
TDP1 cell noCPT: inconclusive; HT1080-NT tox: -1%; TDP1 cell CPT: -4%; KB-3-1 cytotox: inactive; KB-V1 cytotox: inactive; HT1080 IDH1KD tx: -6%

What do the screens show for `COc1ccc(CCSc2nnc(C3CCCCC3)n2N)cc1`?
TDP1 cell noCPT: 12µM*; HT1080-NT tox: -3%; TDP1 cell CPT: inconclusive; KB-3-1 cytotox: inactive; KB-V1 cytotox: inactive; HT1080 IDH1KD tx: -5%

What do the screens show for `O=C1/C(=C\c2cc(Br)cc(Br)c2O)SC(=S)N1Cc1ccccc1`?
TDP1 cell noCPT: 15µM*; HT1080-NT tox: -30%; TDP1 cell CPT: 13µM*; KB-3-1 cytotox: inconclusive; KB-V1 cytotox: inactive; HT1080 IDH1KD tx: -16%

What do the screens show for `Cc1oc(-c2ccc(C(=O)NCCC(C)C)cc2)nc1CN1CCc2ccccc21`?
KB-3-1 cytotox: 7.3µM*; KB-V1 cytotox: inconclusive

Results for CC1(C(=O)Nc2cccc3cccnc23)CCN1Cc1cccc2c1OCO2 (centres undefined) ?
TDP1 cell noCPT: 15µM*; HT1080-NT tox: 6.5µM*; TDP1 cell CPT: inconclusive; KB-3-1 cytotox: inconclusive; KB-V1 cytotox: inconclusive; HT1080 IDH1KD tx: inconclusive

What do the screens show for `C=CC(C)(C)c1c(O)c(CC=C(C)C)c(O)c2c(=O)c3ccc(O)c(O)c3oc12`?
TDP1 cell noCPT: 18µM*; HT1080-NT tox: inconclusive; TDP1 cell CPT: 16µM*; KB-3-1 cytotox: inconclusive; KB-V1 cytotox: inconclusive; HT1080 IDH1KD tx: 15µM*

What do the screens show for `Cc1ccc(NC(=O)c2c(C)noc2-c2snnc2C)cc1`?
TDP1 cell noCPT: inconclusive; HT1080-NT tox: -26%; TDP1 cell CPT: inconclusive; KB-3-1 cytotox: inconclusive; KB-V1 cytotox: inconclusive; HT1080 IDH1KD tx: inconclusive

How did CC(C)(C)NC(=O)/C(=C/c1ccccc1F)NC(=O)c1ccc([N+](=O)[O-])cc1 do in these assays?
TDP1 cell noCPT: inconclusive; HT1080-NT tox: 3%; TDP1 cell CPT: 0%; KB-3-1 cytotox: inactive; KB-V1 cytotox: inactive; HT1080 IDH1KD tx: 17%

Results for Cn1cc(-c2nc3cnc(Oc4ccccc4)nc3n(C3CC3)c2=O)c2ccccc21 ?
TDP1 cell noCPT: 16%; TDP1 cell CPT: 0%

What do the screens show for `CN1OC[C@@H]2CN(C(=S)NCCc3ccccc3)[C@H](c3ccc(N4CCCCC4)cc3)C[C@@H]21`?
TDP1 cell noCPT: inconclusive; HT1080-NT tox: 10%; TDP1 cell CPT: 16µM*; KB-3-1 cytotox: inactive; KB-V1 cytotox: inactive; HT1080 IDH1KD tx: 7%

How did CCOC(=O)[C@]12CCCC=C1N(Cc1ccc(Cl)cc1Cl)C(=O)[C@H](CC(=O)NCCc1ccccc1OC)C2 do in these assays?
TDP1 cell noCPT: 23µM*; HT1080-NT tox: inconclusive; TDP1 cell CPT: inconclusive; KB-3-1 cytotox: inconclusive; KB-V1 cytotox: inconclusive; HT1080 IDH1KD tx: inconclusive

What do the screens show for `CC1(C)CC(OC(=O)c2ccccc2)CC(C)(C)N1`?
TDP1 cell noCPT: 2%; HT1080-NT tox: -2%; TDP1 cell CPT: -18%; KB-3-1 cytotox: inactive; KB-V1 cytotox: inactive; HT1080 IDH1KD tx: 10%

How did COc1ccccc1CNC(=O)Cn1c(-c2cccs2)cc2cc(F)ccc21 do in these assays?
TDP1 cell noCPT: inconclusive; TDP1 cell CPT: inconclusive; KB-3-1 cytotox: inactive; KB-V1 cytotox: inactive

How did Cc1ncc(CCl)c2c1OC(C)(C)OC2 do in these assays?
TDP1 cell noCPT: 23µM*; HT1080-NT tox: 10%; TDP1 cell CPT: inconclusive; KB-3-1 cytotox: inactive; KB-V1 cytotox: inactive; HT1080 IDH1KD tx: 0%

How did CN1CCN(C(=O)c2ccc3c(c2)N(Cc2c(F)cccc2Cl)C(=O)c2ccccc2S3)CC1 do in these assays?
TDP1 cell noCPT: 23µM*; TDP1 cell CPT: inconclusive; KB-3-1 cytotox: inactive; KB-V1 cytotox: inactive

Results for CCn1c(=O)c(C(=O)Nc2ccccc2)c(O)c2ccccc21 ?
TDP1 cell noCPT: inconclusive; HT1080-NT tox: -2%; TDP1 cell CPT: inconclusive; KB-3-1 cytotox: inactive; KB-V1 cytotox: inactive; HT1080 IDH1KD tx: 0%

How did CCCCCCn1cc(C(=O)OCC)c(=O)c2cc(F)c(F)cc21 do in these assays?
TDP1 cell noCPT: 23µM*; HT1080-NT tox: -14%; TDP1 cell CPT: inconclusive; KB-3-1 cytotox: inactive; KB-V1 cytotox: inactive; HT1080 IDH1KD tx: -16%

High-throughput results: PubChem BioAssay, National Center for Advancing Translational Sciences (NCATS)
